# The supplement of paper PMC6609913
# Where a name gives a salt, the structure may show the parent alone. ± gives the standard deviation of the averaged measurements. Whole data set: some 1,300 compounds, median “normalised cell viability” near 1, cut for the lowest 2% near 0.15. For the sample, the lowest values were picked, then their nearest neighbours and some compounds at random.
# System: V-C8 + BRCA2 (BRCA2-proficient hamster cells)
# Test: normalised cell viability (fraction of plate median); higher = more viable cells (less toxic)
# Settings: 5 µM
# Outline: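 Cell viability was measured with a resazurin assay, normalised to the plate median (modified robust per cent of sample) and averaged over triplicate wells. Hamster V-C8 cells lacking BRCA2 and V-C8 cells with BRCA2 restored were seeded in 96-well plates. After 24 h, library drugs from 10 mM DMSO stocks were added at a final 5 μM in 100 μl medium and left for 3 days (screen 1) or 6 days (screen 2), with solvent-only wells alongside.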
SMILES,normalised cell viability (treatment time: 3 days),normalised cell viability (treatment time: 6 days)
CCC(=O)OCC(=O)[C@@]1(OC(=O)CC)[C@@H](C)C[C@H]2[C@@H]3CCC4=CC(=O)C=C[C@]4(C)[C@@]3(Cl)[C@@H](O)C[C@@]21C [Beclomethasone dipropionate],1 ± 0.081,0.987 ± 0.048
CCOC(=O)c1ccc(N)cc1 [Benzocaine],0.871 ± 0.023,0.9583 ± 0.0066
NCC[C@H](O)C(=O)N[C@@H]1C[C@H](N)[C@@H](O[C@H]2O[C@H](CN)[C@@H](O)[C@H](O)[C@H]2O)[C@H](O)[C@H]1O[C@H]1O[C@H](CO)[C@@H](O)[C@H](N)[C@H]1O [Amikacin hydrate],0.584 ± 0.023,0.699 ± 0.089
COc1cc([C@@H]2c3cc4c(cc3[C@@H](O[C@@H]3O[C@@H]5CO[C@@H](C)O[C@H]5[C@H](O)[C@H]3O)[C@H]3COC(=O)[C@H]23)OCO4)cc(OC)c1O [Etoposide],0.141 ± 0.0097,0.15 ± 0.017
CCC1(c2ccccc2)C(=O)NCNC1=O [Primidone],0.947 ± 0.13,0.951 ± 0.1
CC(=O)[C@H]1CC[C@H]2[C@@H]3CC=C4C[C@@H](O)CC[C@]4(C)[C@H]3CC[C@]12C [Pregnenolone],1 ± 0.067,1.07 ± 0.12
CC[N+](C)(C)Cc1ccccc1Br [Bretylium tosylate],0.9932 ± 0.0068,0.977 ± 0.013
Nc1ccc(/N=N/c2ccccc2)c(N)n1 [Phenazopyridine hydrochloride],1.02 ± 0.039,1.04 ± 0.035
CCCCCCCCCCCCCCCC[N+](C)(C)CCN(Cc1ccc(OC)cc1)c1ncccn1 [Thonzonium bromide],0.787 ± 0.094,0.74 ± 0.19
O=C(CCCN1CCN(c2ccccn2)CC1)c1ccc(F)cc1 [Azaperone],1.1 ± 0.34,0.902 ± 0.052
CC1CNc2c(cccc2S(=O)(=O)N[C@@H](CCCNC(=N)N)C(=O)N2CC[C@@H](C)C[C@@H]2C(=O)O)C1 (stereo partly drawn) [Argatroban],1.203 ± 0.0019,1.12 ± 0.14
CC(C)n1c(/C=C/C(O)CC(O)CC(=O)O)c(-c2ccc(F)cc2)c2ccccc21 (stereo not drawn) [Fluvastatin sodium salt],0.134 ± 0.0077,0.155 ± 0.013
COCCCC/C(=N\OCCN)c1ccc(C(F)(F)F)cc1 [Fluvoxamine maleate],0.97 ± 0.029,1.17 ± 0.13
O=C(O)CCc1nc(-c2ccccc2)c(-c2ccccc2)o1 [Oxaprozin],1.06 ± 0.11,1.12 ± 0.078
CC1(C)S[C@@H]2[C@H](NC(=O)[C@H](C(=O)O)c3ccsc3)C(=O)N2[C@H]1C(=O)O [Ticarcillin sodium],1.02 ± 0.021,1.04 ± 0.097
CCN(CC)CCc1nc(-c2ccccc2)no1 [Oxalamine citrate salt],1 ± 0.018,1.01 ± 0.03
CC(=O)Oc1cccc2c1C(=O)c1c(OC(C)=O)cc(C(=O)O)cc1C2=O [Diacerein],0.749 ± 0.038,0.796 ± 0.027

SMILES,normalised cell viability (treatment time: 3 days),normalised cell viability (treatment time: 6 days)
O=C(O)c1ccccc1OP(=O)(O)O [Fosfosal],0.966 ± 0.055,1.06 ± 0.1
COC(=O)Nc1nc2cc([S+]([O-])c3ccccc3)ccc2[nH]1 (stereo not drawn) [Oxfendazol],0.74 ± 0.055,0.827 ± 0.05
O=C(NCCO[N+](=O)[O-])c1cccnc1 [Nicorandil],1.11 ± 0.072,1.11 ± 0.13
CCN(Cc1ccncc1)C(=O)C(CO)c1ccccc1 (stereo not drawn) [Tropicamide],1.065 ± 0.0083,1.01 ± 0.043
N=C(NCCCCCCNC(=N)NC(=N)Nc1ccc(Cl)cc1)NC(=N)Nc1ccc(Cl)cc1 [Chlorhexidine],0.117 ± 0.0076,0.103 ± 0.0066
CCN(CC)CCN[C@@H](C(=O)OCCC(C)C)c1ccccc1 [Camylofine chlorhydrate],0.957 ± 0.014,0.998 ± 0.096
CC1(C)OC(=O)NC1=O [Dimethadione],1.08 ± 0.064,0.964 ± 0.043
CN1C2CCCC1CC(NC(=O)c1nn(C)c3ccccc13)C2 (stereo not drawn) [Granisetron],1.03 ± 0.036,1.01 ± 0.017
CCN(CC)CCCC(C)Nc1c2ccc(Cl)cc2nc2ccc(OC)cc12 (stereo not drawn) [Quinacrine dihydrochloride dihydrate],0.133 ± 0.0038,0.107 ± 0.0083
c1ccc(-c2ccc(C(c3ccccc3)n3ccnc3)cc2)cc1 (stereo not drawn) [Bifonazole],0.951 ± 0.042,0.914 ± 0.066
c1ccc2c(c1)CCCc1cc(NCCN3CCOCC3)nnc1-2,0.803 ± 0.038,0.87 ± 0.091
NCCc1c[nH]cn1 [Histamine dihydrochloride],0.994 ± 0.016,0.991 ± 0.064
Nc1ccc(C(=O)O)c(O)c1 [4-aminosalicylic acid],0.944 ± 0.086,1.03 ± 0.043
Clc1cc(Cl)c(OCC#CI)cc1Cl [Haloprogin],0.278 ± 0.01,0.247 ± 0.048
O=C1CC2(CCCC2)CC(=O)N1CCCCN1CCN(c2ncccn2)CC1 [Buspirone hydrochloride],0.997 ± 0.038,1.083 ± 0.0083
O=C(NCC1CCCCN1)c1cc(OCC(F)(F)F)ccc1OCC(F)(F)F (stereo not drawn) [Flecainide acetate],1.12 ± 0.066,1.02 ± 0.12
CC(C)NC(=N)NC(=N)Nc1ccc(Cl)cc1 [Proguanil hydrochloride],0.211 ± 0.013,0.203 ± 0.015
